# Fluor 339 460: intrinsic fluorescence of library compounds, ex339/em460 – biochemical, MLSMR library, data from DPM-DC assay, artefact control, profiling panel; compound autofluorescence, ex339/em460 nm, NADH buffer; active compounds read high; 1 = no-compound wells, NADH background; fluorescence fold increase at 10 µM; 65,000 compounds, 5.5% hits;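 active means at 10 µM, mean starting fluorescence two-fold or more over control wells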;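 further: signal is the first read of a kinetic run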
# Abs 340nm: compound light absorbance at 340 nm, profiling panel, artefact control, biochemical, MLSMR library, data from PS, PMK, MK assays; compound absorbance at 340 nm, fold over control; fold change at 10 µM; 65,000 tested, under 10 active;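 active means at 10 µM dose, initial 340 nm absorbance at least 2 fold that of control wells; inactive means change under 2 fold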;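 further: initial absorbance extrapolated from kinetic A340 decline of NADH oxidation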
# NADH coupling: inhibitors of PK/LDH coupling enzymes, profiling panel, artefact control, biochemical, MLSMR library; coupled PK/LDH NADH assays, four targets; IC50, µM (series often up to 10 µM); 65,000 compounds, 0.02% hits;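 active means single-dose screening hits from any of four coupled enzyme assays that gave an IC50 when retested across doses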;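 further: the DPM-DC format reads NADH fluorescence rather than 340 nm absorbance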
# Spn PMK inh: S. pneumoniae PMK inhibitors, primary screen, biochemical, mevalonate pathway, pilot trial included | phosphomevalonate kinase (Streptococcus pneumoniae D39) | purified PMK, PK/LDH-coupled NADH absorbance 340 nm | inhibition, % at 10 µM | 65,000 compounds, 0.49% hits | AID 539, 2006;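 active means top-ranked compounds by inhibition in the single 10 µM screen, taking a fixed number of the strongest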
# Spn DPM-DC inh: S. pneumoniae DPM-DC inhibitors, primary screen, biochemical, PK/LDH-coupled NADH fluorescence; diphosphomevalonate decarboxylase (Streptococcus pneumoniae D39); purified DPM-DC; calls only at 10 µM; 65,000 compounds, 0.49% hits;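 active means the 320 compounds with the highest percent inhibition in the single-dose primary screen, excluding strongly autofluorescent ones, cut at about 32% in these data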;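 further: kinetic rate of NADH fluorescence loss reporting ADP formed by the decarboxylase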
# Spn MK inh: S. pneumoniae MK inhibitors, primary screen, biochemical, PK/LDH-coupled NADH absorbance; inhibition, % at 10 µM; 65,000 compounds, 0.48% hits; AID 555, 2006; mevalonate kinase [Streptococcus pneumoniae D39]; purified MK, PK/LDH-coupled NADH absorbance 340 nm;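 active means ranked among the strongest by inhibition in the single 10 µM screen, a fixed top-ranked set picked for dose follow-up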
# A number is an active result; 0 = inactive; - = no result shown; + = active, no number. Sampled rows, rich in hits. Any-hit rate of the full collection: about 6.8%.
SMILES,Fluor 339 460,Abs 340nm,NADH coupling,Spn PMK inh,Spn DPM-DC inh,Spn MK inh
CC(C)C(c1nnnn1C(C)(C)C)N1CCN(c2cccc(Cl)c2)CC1 (stereo not given),0,0,0,0,0,0
CCOC(=O)c1oc2c(CN3CCN(C)CC3)c(O)ccc2c(=O)c1-c1ccccc1OC,0,0,0,0,0,0
Cc1cccc(-n2cnc3c(c2=O)c2nc4ccccc4nc2n3Cc2ccco2)c1,3.2,0,0,0,0,0
CSC1=NC(NCCCO)c2c(sc3c2CC(C)(C)OC3)N1 (stereo not given),2.9,0,0,0,0,0
COc1ccc2[nH]c(=O)c(CN(Cc3nnnn3Cc3ccccc3)CC3CCCO3)cc2c1 (stereo not given),2.1,0,0,0,0,0
CC(C)=CCC/C(C)=C/CN(CC(C)O)CC(C)O (stereo not given),0,0,0,0,0,40.0
CCOC(=O)C1=C(c2ccccc2)N2CCN=C2S1,0,0,0,0,0,0
COc1cccc(NC(=O)N2CCN(c3cccc(C)c3C)CC2)c1,0,0,0,0,0,0
Clc1ccc2nc(NC3=NCN(CCN4CCOCC4)CN3)nc(-c3ccccc3)c2c1,2.23,0,0,0,0,0
COc1ccc(-c2cc3nc(C)cc(C)n3n2)c(OC)c1,3.18,0,0,0,0,0
CC(C)(C)NC(=O)CN(C(=O)C1(C)CC(=O)N=C2C=CC=CN21)C1CCCC1 (stereo not given),3.8,0,0,0,-,0
NC(=O)C1(N2CCCCC2)CCN(S(=O)(=O)c2cc(Cl)ccc2Cl)CC1,0,0,0,0,0,0
O=C(NC1CCCCC1)C(c1ccccc1)N1CCCC1 (stereo not given),0,0,0,0,0,0
CCCCC(CC)Cn1c2nc3ccccc3nc2c2c(=N)oc(C)nc21 (stereo not given),2.4,0,0,0,-,0
CCOc1ccc(-c2nnc(-c3cccs3)o2)cc1OCC,3.7,0,0,0,-,0
CCN(CC)CCCNc1oc(-c2cccc(Cl)c2)nc1C#N,3.05,0,0,0,-,0
O=C(NC1CC1)c1cc2c(s1)-c1ccccc1OC2,2.1,0,0,0,-,0
CC(C)(C)n1nnnc1C(c1cc2cc3c(cc2[nH]c1=O)OCO3)N1CCN(c2ccccc2)CC1 (stereo not given),3.04,0,0,0,+,0
CCc1ccc2[nH]c(=O)c(CN(Cc3ccco3)S(=O)(=O)c3ccc4c(c3)OCCO4)cc2c1,0,0,0,0,0,0
CC1CN(C(=O)CN2C(=O)c3ccccc3S2(=O)=O)CC(C)O1 (stereo not given),0,0,0,0,0,0
O=S(=O)(Cc1ccc(Cl)cc1)N1CCCC1,0,0,0,0,0,0
CC(C)CN1CN(S(=O)(=O)c2cccs2)c2nc3ccccc3nc21,0,0,0,0,0,0
c1ccc(-c2cnnc(SCc3cn4cccnc4n3)n2)cc1,0,0,0,0,0,0
N#Cc1cc2c(=O)n3ccccc3nc2n(CCN2CCOCC2)c1=O,3.9,0,0,0,-,0
Cc1cc(C)c2c(n1)nn1c(NCCOCCO)cc(C)nc21,3.88,0,0,0,-,0
SMILES,Fluor 339 460,Abs 340nm,NADH coupling,Spn PMK inh,Spn DPM-DC inh,Spn MK inh
CC1=CC=CC2=NC(=O)CC(C)(C(=O)N(CC(=O)NC(C)C)C3CCCC3)N12 (stereo not given),3,0,0,0,-,0
O=C(CC1(O)C(=O)Nc2ccccc21)c1cccnc1 (stereo not given),0,0,0,0,0,0
Cc1nc2c(=O)n(C)c(=O)[nH]c2n1Cc1ccccc1,0,0,0,0,0,0
CCCOC(=O)CC1C(=O)NCCN1Cc1ccccc1C (stereo not given),0,0,0,0,0,0
O=c1c2c3nc4ccccc4nc3n(Cc3ccccc3)c2ncn1Cc1ccco1,3.3,0,0,0,0,0
COc1ccc(C2N(c3cc(Cl)ccc3OC)C(=O)C3CCCN32)cc1OC (stereo not given),0,0,0,0,0,0
O=c1oc2cc(O)ccc2c2c1CCCC2,2.1,0,0,0,-,0
CCc1cc(=O)oc2cc(C)cc(OCc3nn[nH]n3)c12,3.83,0,0,0,-,0
COC(=O)Cc1c(C)c2c(OCc3nn[nH]n3)cc(C)cc2oc1=O,3.78,0,0,0,-,0
CCN1CCCC1Cn1cnc2c([nH]c3cccc(Cl)c32)c1=O (stereo not given),2.2,0,0,0,0,0
COc1ccc2[nH]cc(C3N4CC5(C)CN3CC(C)(C4)C5=O)c2c1 (stereo not given),0,0,0,0,0,48.0
CN1CCN(CP(=O)(N2CCOCC2)N2CCOCC2)CC1,0,0,0,0,0,0
CCOC(=O)CSC1=C(C#N)C(C)C2=C(CCCC2=O)N1 (stereo not given),0,0,0,0,0,0
O=c1c2ccccc2nc(COc2ccccc2)n1/N=C/c1ccco1,0,0,0,0,0,0
COC(=O)c1ccc(CSc2ncnc3c2sc2nc(N4CCOCC4)c4c(c23)CCCC4)o1,2.1,0,0,0,-,0
COCCSc1ccccc1C(=O)NCC1CCCO1 (stereo not given),0,0,0,0,0,0
CC(=O)c1c(C)cc(C)c(CSc2nc(C)cc(=O)[nH]2)c1C,0,0,0,0,0,0
CCCNC(=O)c1c(N)n(-c2cc(OC)cc(OC)c2)c2nc3ccccc3nc12,2.47,0,0,0,-,0
CC(C)n1c(CCC(=O)O)ccc1-c1ccccc1,0,0,0,0,0,0
O=C1C(Cl)=C(NCC2CCCO2)C(=O)N1Cc1ccccc1 (stereo not given),0,0,0,0,+,0
CCNc1nc(NC(C)C)nc(Nn2cnnc2)n1,0,0,0,0,0,0
CCOC(=O)N1CCC(NC(=O)c2cn(-c3ccc(OC)cc3)c(=O)c3ccccc23)CC1,0,0,0,0,0,0
c1ccc2c(c1)ncn2Cc1nnc2sc(-c3ccc4c(c3)OCO4)nn12,3.8,0,0,0,-,0
COc1ccccc1NC(=O)c1oc2ccccc2c1NC(=O)c1ccco1,5.01,0,0,0,-,0
Cc1cc(NC(=O)NC2CCCN2S(=O)(=O)c2ccc(Cl)cc2)no1 (stereo not given),0,0,0,0,0,0
COCCOC(=O)C1=C(C)NC(=O)N(C(C)=O)C1c1ccc(Cl)cc1 (stereo not given),0,0,0,0,0,0
Cc1csc2ncc(C(=O)Nc3cccc(C(F)(F)F)c3)c(=O)n12,0,0,0,0,0,0
O=c1c2[nH]c3ccccc3c2ncn1CCN1CCCCC1,2.08,0,0,0,0,0
COCCOC(=O)c1c(C)oc2ccc(NS(=O)(=O)c3ccc(F)cc3)cc12,0,0,0,0,+,0

# Assay outcomes deposited in PubChem BioAssay by SRMLSC.
